About 890 (0.31%) of roughly 290,000 compounds were called active. Rule as the data show it: active = inhibition mostly above about 52% (no sharp cut-off); inactive = mostly below about 76%. The sample as a whole holds a higher share of actives than the screen did.
Experiment: cell-free HIV fusion peptide-binding blockers – biochemical, uHTS, fluorescence dequenching, primary screen (AID 1986)
Conditions: 30 min, stronger effect = higher value

For CC(=O)Oc1ccc(/C=N/NC2=NS(=O)(=O)c3ccccc32)cc1, which inhibition (at 20 µM) is on record?
Its inhibition is 0.3% (inactive).

For CC1CCN(S(=O)(=O)c2ccc(C(=O)OC(C)C(=O)NC3CCCCC3C)cc2)CC1 (stereo not given), which inhibition (at 20 µM) is on record?
The inhibition was 20% (inactive).

For COc1ccc(OC)c(-c2c3cc(O)c(=O)cc-3oc3cc(O)c(O)cc23)c1, which inhibition (at 20 µM) is on record?
Its inhibition is 122% (active).

Which inhibition (at 20 µM) does the source give for CCCOc1ccc(-c2cc(C(F)(F)F)c(C#N)c(SCC(=O)O)n2)cc1 here?
Its inhibition is 29.9% (inactive).

Which inhibition (at 20 µM) does the source give for O=C(Nc1nnc(C2CC2)s1)C1CC(=O)N(c2ccc3c(c2)OCCO3)C1 (stereo not given) here?
The inhibition was 16.4% (inactive).

For Cc1ccc(OCCNS(=O)(=O)c2cccs2)cc1, which inhibition (at 20 µM) is on record?
Its inhibition is -0.8% (inactive).

For O=Cc1ccc2noc(-c3ccc(Cl)cc3)c2c1, which inhibition (at 20 µM) is on record?
The inhibition was 28.2% (inactive).

For O=C(Nc1sc2c(c1C(=O)O)CCCC2)C(=O)N1CCOCC1, which inhibition (at 20 µM) is on record?
The inhibition was 2.6% (inactive).

Which inhibition (at 20 µM) does the source give for CC1=Nc2nc(N3CCCCC3)c(C#N)c3c4c(nc(c23)N1)N(c1ccc(C(C)C)cc1)C(=O)C4 here?
Its inhibition is 63.9% (active).

With COc1cc(/C=C2\C(=O)NN(c3ccc(C)cc3)C2=O)cc([N+](=O)[O-])c1O as the compound, how does the inhibition (at 20 µM) read?
Its inhibition is 38% (inactive).

With COc1ccccc1N1CCN(C(=O)CCc2ccc(S(=O)(=O)NCC(C)C)cc2)CC1 as the compound, how does the inhibition (at 20 µM) read?
Its inhibition is 0.1% (inactive).

Which inhibition (at 20 µM) does the source give for Brc1ccc(/C=C/C=N/Nc2nc3ccccc3s2)cc1 here?
Its inhibition is -4.3% (inactive).

With C[n+]1ccc(/C=C/c2ccccc2O)c2ccccc21 as the compound, how does the inhibition (at 20 µM) read?
Its inhibition is 1.2% (inactive).

What does the source list for Cc1ccccc1NC(=O)CN1C(=O)S/C(=C\c2ccc(-c3cc(C(=O)O)ccc3C)o2)C1=O?
inhibition (at 20 µM): 69.3% (inactive); inhibition (measured here: repeat confirmation average inhibition, at 18.6 µM): 19.9%

For CC(C)c1ccc(S(=O)(=O)/N=C2/C=CC(=O)c3ccccc32)cc1, which inhibition (at 20 µM) is on record?
The inhibition was 3.8% (inactive).

With CCN(CC)c1ccc(/C=C/c2cc(-c3ccccc3)c3ccccc3n2)cc1 as the compound, how does the inhibition (at 20 µM) read?
Its inhibition is 96.8% (active).

Which inhibition (at 20 µM) does the source give for CSc1nc(-c2ccc(C)cc2)[nH]c1S(=O)(=O)c1ccccc1 here?
Its inhibition is -0.2% (inactive).

Which inhibition (at 20 µM) does the source give for c1ccc(-c2csc(-c3ccncc3)n2)cc1 here?
The inhibition was 0.1% (inactive).

With COc1ccc(CCNS(=O)(=O)c2cccc3nsnc23)cc1OC as the compound, how does the inhibition (at 20 µM) read?
Its inhibition is 0.3% (inactive).

For CC(/C=C1\SC(=S)N(CCCC(=O)Nc2ccc(C(=O)O)c(O)c2)C1=O)=C\c1ccccc1, which inhibition (at 20 µM) is on record?
Its inhibition is 56.9% (active).

Which inhibition (at 20 µM) does the source give for CC1CCCN(C2(O)C(=O)Nc3ccc(Cl)cc32)C1 (stereo not given) here?
Its inhibition is -0.9% (inactive).

With CCOC(=O)C(NC(=O)CC)(Nc1ccc(S(=O)(=O)Nc2cc(C)on2)cc1)C(F)(F)F (stereo not given) as the compound, how does the inhibition (at 20 µM) read?
Its inhibition is 59.8% (active).

With COc1ccc(/C=N/NC(=O)c2cccc([N+](=O)[O-])c2)cc1OC(=O)c1ccc(C)cc1 as the compound, how does the inhibition (at 20 µM) read?
The inhibition was -0.7% (inactive).

With N#CC1CC(c2ccccc2)=NN1c1ccccc1[N+](=O)[O-] (stereo not given) as the compound, how does the inhibition (at 20 µM) read?
The inhibition was -3.1% (inactive).

Which inhibition (at 20 µM) does the source give for CCOc1cc(/C=C2/C(=N)N3N=C(CC)SC3=NC2=O)ccc1OC(=O)c1ccco1 here?
Its inhibition is 12.4% (inactive).

Which inhibition (at 20 µM) does the source give for COC(=O)c1cc(N2CCN(C)CC2)nc2ccccc12 here?
The inhibition was 114% (active).

With COc1ccc2c3c(cccc13)OC2=O as the compound, how does the inhibition (at 20 µM) read?
The inhibition was -1.2% (inactive).

Which inhibition (at 20 µM) does the source give for Cc1cc(C)c(C)c(N=Nc2nc3ccccc3n2C)c1C here?
The inhibition was -5.2% (inactive).

With CCC1=NN2C(=N)/C(=C\c3cccn3-c3ccc(Br)cc3)C(=O)N=C2S1 as the compound, how does the inhibition (at 20 µM) read?
Its inhibition is 12.9% (inactive).

From PubChem BioAssay AID1986 (Sanford-Burnham Center for Chemical Genomics, 2009)
